Most compounds without a hit are left out; they make up all but 2.6% or so of the library.
Cruzain noTriton = inhibitors of Trypanosoma cruzi cruzain without detergent. purified cruzain, Z-FR-AMC fluorescence, no detergent. Potency, µM, usual class: inhibitors. AID 1476. 200,000 tested, 2.3% active. P25779; note: nearly all actives have a fitted effect of over 40% in size
Target sequence (P25779 123-467 limits assumed): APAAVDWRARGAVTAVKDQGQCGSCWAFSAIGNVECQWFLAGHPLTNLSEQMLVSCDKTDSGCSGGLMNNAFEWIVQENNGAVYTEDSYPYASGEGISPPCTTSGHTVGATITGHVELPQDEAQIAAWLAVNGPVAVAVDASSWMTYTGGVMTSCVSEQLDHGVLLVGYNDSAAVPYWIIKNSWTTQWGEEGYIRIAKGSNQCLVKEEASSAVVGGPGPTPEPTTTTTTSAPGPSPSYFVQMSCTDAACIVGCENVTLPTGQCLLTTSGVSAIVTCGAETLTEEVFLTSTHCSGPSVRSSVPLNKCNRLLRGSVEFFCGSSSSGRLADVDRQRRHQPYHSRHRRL
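Purified cruzain at 1.5 nM, pre-incubated 15 min with compound at room temperature in 100 mM sodium acetate pH 5.5, 5 mM DTT, 0.00005% Triton X-100. Reaction started with 2 uM Z-FR-AMC; AMC fluorescence increase over 60 s gives rate.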
Cruzain inh Det = inhibitors of Trypanosoma cruzi cruzain with detergent; P25779; purified cruzain, Z-FR-AMC fluorescence, 0.01% Triton; Potency, µM, most hits filed as inhibitors; 200,000 tested, 0.43% active; AID 1478; note: nearly all actives have a fitted effect of over 40% in size
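15 min RT preincubation of 1.5 nM cruzain with compound, then 2 uM Z-FR-AMC added; kinetic AMC fluorescence, 60 s delta. Triton X-100 0.01%, pH 5.5.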
Of the large screens only hits and unclear results are named; the others gave an inactive call; ! = repeats disagree. Calls come from the whole dose curve; as a rule, active = well fitted curve in the direction sought with a large enough effect; inconclusive = small, poorly fitted or top-dose-only effect, or another doubt; inactive = no such curve, though single readings can be large; an effect the other way counts as inactive or inconclusive.

COc1ccc(C)cc1S(=O)(=O)NCC(c1ccc(N(C)C)cc1)N1CCc2ccccc21 (configuration not stated)	Cruzain noTriton inconclusive
Oc1nc(Nc2ccc(Cl)cc2Cl)sc1/C=C1\C=Nc2ccccc21	Cruzain noTriton 25µM
CCOc1ccc(/C=C2\SC(=S)N(Nc3ccccc3)C2=O)cc1OC	Cruzain noTriton inconclusive, Cruzain inh Det 6.31µM
CC[C@@H]1C(c2cccc(Cl)c2)=NN(c2ccccc2)[C@H]1C(=O)N1CCOC1=O	none
O=C(CSc1nc2ccc(NC(=O)CSc3nnnn3-c3ccccc3)cc2s1)Nc1ccccc1	Cruzain noTriton 5.01µM
Cc1nc(NCCO)c2nc(-c3ccccc3)n(CCCN(C)C)c2n1	none
CCOC(=O)C1CCN(C(=O)Cn2ncc3c([nH]c4ccc(C)cc43)c2=O)CC1	none
Fc1ccc(N2CCN(c3ncnc4c3nc3n4CCCC3)CC2)cc1	none
CCCCOc1ccc(C(=O)Nc2cc(-c3ccc(C)cc3)no2)cc1	none
CCc1ccc(NC(=O)c2ccc3c(c2)N(Cc2ccc(C)cc2)CCS3)cc1	Cruzain noTriton 15.8µM
Cc1cc(C)cc(NC(=O)CSc2nc3c(oc4ccccc43)c(=O)n2-c2ccccc2F)c1	Cruzain noTriton 20µM
Cc1ccc(CCNC(=O)c2c(C)oc3ncn(CC(C)C)c(=O)c23)cc1	none
COc1ccc(NC(=O)Cc2c(C(=O)O)[nH]c3ccccc23)cc1OC	none
O=C(NC1=NCCS1)C12CC3CC(C1)CC(C(=O)NC1=NCCS1)(C3)C2	none
CC1(C)N=C(N)NC(Nc2ccc(Br)cc2)=N1	Cruzain noTriton 20µM, Cruzain inh Det 16µM
CCOc1ccccc1CNC(=O)C1CCN(S(=O)(=O)c2c(C)noc2/C=C/c2ccccc2F)CC1	none
O=C(NC(=S)Nc1ccc(N2CCCCC2)c(Cl)c1)c1ccc2c(c1)OCCO2	Cruzain noTriton 25.1µM
COc1ccccc1C(=O)NCC(=O)OCc1ccc(Br)cc1	none
O=C(NCCc1ccccc1Cl)c1ccc2c(=O)n(-c3ccccc3)c(=O)[nH]c2c1	Cruzain noTriton inconclusive
CC1=Nn2c(nnc2-c2cc(-c3ccccc3)n[nH]2)SC1	none
Cc1cccc(C(=O)N2CCc3cc(CNC(=O)COc4ccc(Cl)cc4)ccc32)c1	none
Cc1ccc(Cn2ccn(Cc3ccccc3C)c(=O)c2=O)cc1	none
O=c1c2ccccc2nc(SCc2ccc([N+](=O)[O-])cc2)n1-c1ccc(Cl)cc1	Cruzain noTriton 13µM
CCOC(=O)N1CCN(CCC(=O)c2ccc(Cl)cc2)CC1	Cruzain noTriton 13µM, Cruzain inh Det 14µM
Brc1ccc(-c2ccc(/C=N/Nc3nc4ccccc4[nH]3)o2)cc1	Cruzain noTriton 7.9µM, Cruzain inh Det inconclusive
O=C(/C=C/c1cccc(Cl)c1)Nn1c(-c2cccs2)nc2ccccc2c1=O	Cruzain noTriton 13µM
CCN(CC)S(=O)(=O)c1ccc(C(=O)NCCSc2c[nH]c3ccccc23)cc1	none
N#C/C(=C\c1ccc(-c2ccc(Cl)c(C(=O)O)c2)o1)c1nc2ccccc2[nH]1	none
COc1cccc(Nc2ccc3cc(S(=O)(=O)N4CCC(C)CC4)ccc3n2)c1	none
CC#CCC1(C(=O)OC)C(=O)NC[C@H]1c1ccccc1 (some centres not stated)	none
Cc1cc(C(=O)COC(=O)Cc2n[nH]c(=O)c3ccccc23)c(C)n1-c1ccc2c(c1)OCO2	Cruzain noTriton 25µM
CCc1ccc(N2C(=O)CSC23C(=O)N(Cc2cccc(F)c2)c2ccccc23)cc1 (configuration not stated)	none
COc1ccc(CC(=O)N2CC(=O)Nc3ccc(F)cc3C2c2ccccc2)cc1 (configuration not stated)	none
COc1ccc(-c2nn(-c3ccccc3)cc2/C=C/C(=O)OCC(=O)Nc2ccc(C#N)cc2)cc1	Cruzain noTriton inconclusive
COc1ccc(OC)c(N2Cc3cc(C)c(C)cc3C2)c1	Cruzain noTriton 15.8µM
CCc1ccccc1NC(=O)CCCN1C(=O)COc2ccc(C)cc21	none
C=Cc1ccc(CSc2nc(-c3ccccc3C)nc3c2Cc2c(CO)cnc(C)c2O3)cc1	none
CCC1CCC(C(=O)NC(C(=O)Nc2cccc(OC)c2)C(C)C)CC1 (configuration not stated)	none
COc1cc(/C=N/NC(=O)COc2ccccc2C)ccc1OC(=O)c1cccs1	none
O=c1c2sc3ccccc3c2n(Cc2cccc(C(F)(F)F)c2)c(=O)n1Cc1ccco1	none
COc1cc(NCCCCCCCN)c2ncccc2c1	Cruzain noTriton 16µM
Cc1cc(=O)oc2c(CN(C)Cc3ccccc3)c(O)ccc12	Cruzain noTriton inconclusive, Cruzain inh Det 20µM
O=C(O)C1C(C(=O)O)C(C(=O)O)C1C(=O)O (configuration not stated)	none
CCOc1ccc(C(=O)N2CCN(Cc3cc(=O)n4nc(-c5ccccc5Cl)sc4n3)CC2)cc1	none
CC(C)(C)c1ccc(C(=O)Nc2ccc(C=C(C#N)C#N)cc2)cc1	Cruzain noTriton 31.6µM
CCCCCn1c(=O)[nH]c2cc(C(=O)Nc3ccc(F)c(F)c3)ccc2c1=O	Cruzain noTriton inconclusive
CN1CCN(C2=C(Cl)C(=O)N(c3cccc(Cl)c3)C2=O)CC1	Cruzain noTriton inconclusive
CCCSc1nc(SCC(=O)NCc2ccccc2)c2c3c(sc2n1)COC(C)(C)C3	none
CCOC(=O)Cc1csc(NC(=O)COc2ccc(N(C)S(=O)(=O)c3ccc(C)cc3)cc2)n1	none
N#Cc1c[nH]n2c(NC3CCCC3)c(-c3cccc(Br)c3)nc12	Cruzain noTriton inconclusive
CCCOc1cccc(C2c3c(oc4ccc(F)cc4c3=O)C(=O)N2c2nc(C)c(C(C)=O)s2)c1 (configuration not stated)	none
COc1cc(/C=N/N=C(/N)c2nonc2N)cc(Br)c1OCc1cccc(C)c1	none
CCCCCCN(C(=O)CCCCCN1C(=O)NC(c2ccccc2-c2ccccc2)C(C(=O)OCc2ccccc2)=C1C)C(C(=O)NCCCC)c1ccc(OCC(=O)OC)c(C(=O)OC)c1 (configuration not stated)	none
CCn1c(C)cc(/C=C2\NC(=O)N(CC(=O)Nc3cccc(C)c3)C2=O)c1C	Cruzain noTriton inconclusive
COc1ccc(Cl)cc1NC(=O)c1c(NCc2cccnc2)sc2c1CCC(C)C2 (configuration not stated)	none
CN(C(=O)C1=CC(c2ccc3c(c2)OCO3)=NS(=O)(=O)N1C)c1ccccc1	none
Cc1ccc(S(=O)(=O)Nc2cc3c(C(=O)OCc4ccccc4)c(C)oc3c3ccccc23)c(C)c1	Cruzain noTriton 5µM
COc1ccc(CNC(=O)C(CC(C)C)NS(=O)(=O)c2ccc3c(c2)CCN3C(C)=O)cc1 (configuration not stated)	none
CNS(=O)(=O)c1ccccc1C(=N)c1ccccc1	none
CCOc1ccc(-c2cn3c(n2)sc2cc(C(=O)NCCCN4CCCCC4)ccc23)cc1	Cruzain noTriton 4µM
O=C(NNC(=O)c1ccccc1Br)c1cccc(Cl)c1	none
COc1ccc(-c2nn(-c3ccccc3)cc2/C=C/C(=O)OCC(=O)Nc2cccc(C#N)c2)cc1	Cruzain noTriton 32µM
COc1ccccc1CNC(=O)c1ccc2c(c1)N(Cc1c(F)cccc1Cl)C(=O)CS2	Cruzain noTriton inconclusive
Cc1ccccc1CCNC(=O)c1ccc2c(c1)c(C)c(C)n2C	Cruzain noTriton inconclusive
CCCCCCc1cc2cc(S(=O)(=O)c3ccc(Cl)cc3)c(=O)oc2cc1O	Cruzain noTriton 13µM
Cc1cc(C)cc(-n2c(SCC(=O)NCc3ccc(F)cc3)nc3c([nH]c4ccccc43)c2=O)c1	none
CCOC(=O)c1[nH]c2ccc(F)cc2c1NC(=O)Nc1ccccc1OC	Cruzain noTriton 7.9µM
CCN1CC=C2C(C#N)=C(N)C(C#N)(C#N)C(CCc3ccccc3)C2C1 (configuration not stated)	Cruzain noTriton 6.3µM, Cruzain inh Det 14µM
COc1ccc(NC(=O)Cn2c(=O)cc(C)c3c(C)nn(C)c32)cc1	none
CCCOc1ccccc1C1Oc2nc(SC)nnc2-c2ccccc2N1C(C)=O (configuration not stated)	none
CN1/C(=C\C(=S)NC(=O)c2ccccc2Cl)C(C)(C)c2ccccc21	Cruzain noTriton 31.6µM, Cruzain inh Det 25.1µM
CN1CCN(C(=O)Cn2ncc3c4ccccc4n(Cc4ccc(F)cc4)c3c2=O)CC1	none

Screening data from PubChem.
